We go through 97 compounds from PubChem BioAssay AID651664 (NMMLSC, 2012).

The whole screen tested about 1,800 compounds, of which fewer than 10 were called active. Not all results are given here. Unmarked numbers belong to inactive results.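 The calls were made as follows: active = inhibition of granule release above a set limit; inactive = the rest.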

This test is described as follows: LAMP-1 surface externalization blockers in TALL-104 cells – cell-based, flow cytometry, validation set (AID 651664). The settings on record: TALL-104 LAMP-1 externalization, at 15.2 µM, stronger effect = higher value, stimulated with thapsigargin and PMA.
The inhibition is the drop in the measured response relative to a control, in per cent. On to `CC1CCCN(C(=O)C2CCN(CC3CC=CCC3)CC2)C1` (configuration not stated), for which the inhibition was -1.1%.

For the compound `Cc1ccc(C(=O)C2(C)C3c4cc(Br)ccc4OC(=O)C32C(=O)c2ccco2)cc1` (configuration not stated), the inhibition was 93.2% (active).

For the compound `O=C(CSc1ccccn1)N1CCN(C(=O)CSc2ccccn2)CC1`, the inhibition was 0.4%.

For the compound `O=C1CCC(=O)N1c1nc2nc(-c3ccccc3)cc(=O)n2[nH]1`, the inhibition is -1.6%.

Consider `Cc1cccc(CC(Cc2nc3ccccc3[nH]2)c2nc3ccccc3[nH]2)c1` (configuration not stated), for which the inhibition is 94.4% (active).

Regarding `Nc1ncnc2nc(SCc3ccc(Cl)cc3Cl)[nH]c12`, the inhibition was 6.3%.

For the compound `OCCN=c1cc(-c2ccccc2)oc2ccc(Cl)cc12`, the inhibition was 3.5%.

`Cc1cc(C)c(S(=O)(=O)NCc2cn3c(C)csc3n2)c(C)c1`: the inhibition is -4.5%.

Consider `Cc1noc(NS(=O)(=O)c2ccc(NC(=O)Nc3ccc(Cl)c(Cl)c3)cc2)c1C`, for which the inhibition is 0%.

For `O=c1[nH]c2c(s1)C(c1ccccc1)C1C3CCC(C3)C1S2` (configuration not stated), the inhibition is 0.8%.

As to `CC(=O)N1CCN(S(=O)(=O)c2cccc(C(=O)NC3CCCc4ccccc43)c2)CC1` (configuration not stated), the inhibition is 0%.

For `O=C1c2ccccc2NC(c2cnc3ccccc3n2)N1O` (configuration not stated), the inhibition is -0.6%.

Turning to `Cc1nc2c(=O)oc3ccccc3c2n1-c1ccccc1`, the inhibition was -0.5%.

In the case of `C=CCn1c(-c2cccs2)nc2nc3ccccc3nc21`, the inhibition is -2.3%.

Turning to `COc1cc(N)cc(NC(=O)c2ccncc2)c1`, the inhibition is -0.4%.

Regarding `C1=C(c2ccccc2)Nc2nnnn2C1c1cccs1` (configuration not stated), the inhibition was 0.7%.

As for `CCc1nn(-c2ccccc2)c2c1-c1cc(OC)c(OC)cc1C1(N2)C(=O)Nc2ccccc21` (configuration not stated), the inhibition was -0.7%.

With `COC(=O)c1ccc(N2C(=O)CC(N(C)CCc3ccc(OC)c(OC)c3)C2=O)cc1` (configuration not stated), the inhibition is 66% (active).

As to `CCOc1c(Cl)cc(C(=O)Nc2ccccc2-c2ccccc2)cc1Cl`, the inhibition is -0.6%.

Consider `CC(C)c1ccc(NS(=O)(=O)c2ccc3[nH]cc(C(=O)N4CCC(C(N)=O)CC4)c(=O)c3c2)cc1`, for which the inhibition is -0.7%.

Regarding `Cc1ccc(-c2nc(N)c3c(-c4ccc(C)cc4)nn(C(C)(C)C)c3n2)cc1`, the inhibition was 0%.

For `Cn1c(CN2CCCC2)nc2cc(NS(=O)(=O)c3ccc(Cl)cc3)ccc21`, the inhibition is -3.8%.

As to `Cc1nnc(N(CCC#N)CCC#N)s1`, the inhibition is 0%.

In the case of `COC(=O)c1ccccc1NC(=O)c1ccc(COc2ccc(C)c(C)c2)o1`, the inhibition was -0.1%.

Take `Cc1nn(C)cc1CNC(=O)CCC(=O)O`: the inhibition was 5.3%.

As for `N/C(=N\OC(=O)CCCN1C(=O)c2ccccc2C1=O)c1ccc(Br)cc1`, the inhibition was -3.6%.

Consider `O=C(O)c1c[nH]c(=S)n1-c1ccc(F)cc1`, for which the inhibition is 1.2%.

`O=C1CCCCC1C(Nc1ccc(Cl)cc1)c1ccccc1` (configuration not stated): the inhibition was 1.3%.

For `COc1ccc(C(C)=O)cc1CN1C(=O)NC2(CCCCC2)C1=O`, the inhibition was -0.4%.

Turning to `CCOC(=O)c1ccc(N2C(=O)CC(C3CCCO3)C2=O)cc1` (configuration not stated), the inhibition is 3.6%.

For the compound `O=C(CSc1ncnc2c1cnn2Cc1ccccc1)Nc1ccc2c(c1)OCCO2`, the inhibition is 0.3%.

Turning to `CCCCN(CCCC)CP(=O)(c1ccccc1)c1ccccc1`, the inhibition is 0%.

On to `COC(=O)c1ccc(N2C(=O)CC(SCCN)C2=O)cc1` (configuration not stated), for which the inhibition is -1.8%.

Consider `CC1=CC=CN2CC(O)CN=C12` (configuration not stated), for which the inhibition is 1%.

Take `CC(=O)c1ccc(N2CCN(CCC#N)CC2)c(F)c1`: the inhibition is 8.2%.

On to `COC(=O)CSc1ncnc2c1cnn2Cc1ccccc1`, for which the inhibition is -0.5%.

With `O=C(CSc1nnc(-c2cccs2)n1-c1ccccc1)Nc1ccccc1`, the inhibition is 22.8%.

Take `COc1ccc(NC(=O)c2cccc(S(=O)(=O)N3CCOCC3)c2)cn1`: the inhibition was 1.5%.

As to `COc1ccc(C)cc1-n1nnnc1SCc1cn2ccsc2n1`, the inhibition is -3.3%.

As to `Cc1ccc(C(=O)Cn2cnc3ccccc3c2=O)cc1C`, the inhibition was 6.9%.

Consider `Cc1ccc(S(=O)(=O)N2CCOCC2)cc1C(=O)OCC(=O)N1CCc2ccccc2C1`, for which the inhibition was -0.4%.

For the compound `COc1cccc(C(C(=O)NCc2ccco2)N(Cc2ccco2)C(=O)Cn2nnc3ccccc32)c1` (configuration not stated), the inhibition was -3.7%.

Turning to `[O-]C1=N/[N+](=C/c2ccccc2Cl)CC1`, the inhibition is -2.2%.

On to `CC(C)(C)NC(=O)C(=O)N/N=C/c1ccc(Br)cc1`, for which the inhibition was -2.4%.

On to `CN(C)c1nc(SCc2ccccc2Cl)nc2c1CCCC2`, for which the inhibition was -0.7%.

Turning to `COc1ccc(/C(O)=C2/C(=O)C(=O)N(CCCN(C)C)C2c2ccc(Cl)cc2)cc1OC` (configuration not stated), the inhibition was 6.2%.

Turning to `CC(C)(C)NC(=O)Cc1ccc(S(=O)(=O)N2CCCC2)s1`, the inhibition is -1.8%.

As for `Cc1ccc(NC(=O)c2cc(S(=O)(=O)Nc3ccc(C)cc3)cs2)cc1`, the inhibition was 0.6%.

With `O=C1c2ccccc2C(=O)N1SC1CCCCC1`, the inhibition was -1.8%.

Turning to `CN1CC(=O)NC1=NC(=O)c1ccc(Cl)c(S(=O)(=O)N2CCCCCC2)c1`, the inhibition is -1.1%.

For the compound `CC(=O)c1ccc(NC(=O)Nc2ccc(NS(=O)(=O)c3ccc(C)cc3)cc2)cc1`, the inhibition was -2.9%.

Turning to `CCCn1c2c(c(O)c(C(=O)Nc3ccccc3)c1=O)CCCC2`, the inhibition was 1.8%.

Turning to `Nc1nc(CSc2nc3ccccc3s2)nc(N2CCCCC2)n1`, the inhibition was 3.2%.

Consider `CCOC(=O)c1c(C(C)(C)C)oc2ccc(O)cc12`, for which the inhibition was 1.3%.

Turning to `COC(=O)c1cc(NC(=O)CN(c2ccc3c(c2)OCO3)S(C)(=O)=O)ccc1Cl`, the inhibition was 1.7%.

As to `Cn1c(-c2ccccc2Br)n[nH]c1=S`, the inhibition was 89.2% (active).

For `Cc1cc2c(cc1C)NC(c1nc3ccccc3[nH]1)C1=C(CC(C)(C)CC1=O)N2` (configuration not stated), the inhibition was -3.1%.

As for `CCOC(=O)c1ccc(N2C(=O)CC(Sc3nnc(C)s3)C2=O)cc1` (configuration not stated), the inhibition is -0.5%.

For the compound `COC(=O)C1CCN(c2cc(=O)n(C3CCCCC3)c(=O)[nH]2)CC1`, the inhibition is 5.6%.

Take `COc1ccc(CN2CCOCC2)cc1`: the inhibition was 1.5%.

With `COc1cccc2cc(C(=O)Nc3cccc(C)n3)c(=O)oc12`, the inhibition is 4.9%.

Consider `CCOC1(OCC)N=C(N)C2(C#N)C(c3cccc(C)c3)C12C#N` (configuration not stated), for which the inhibition is -0.4%.

With `COc1ccccc1N(C(=O)c1ccco1)C(C(=O)NC1CCCC1)c1cccnc1` (configuration not stated), the inhibition was -0.8%.

As to `COc1ccc(N/N=C(/N=Nc2nc(C)cc(=O)[nH]2)c2ccccc2)cc1`, the inhibition is 3.7%.

With `COc1ccc(-c2sc(NC(=O)c3ccc(C)cc3)nc2-c2ccc([N+](=O)[O-])cc2)cc1`, the inhibition is 0.2%.

Regarding `CCC(C#CCN1CCCCC1)(CC)OCCC#N`, the inhibition was 25.8%.

In the case of `CN1CCN(C(=O)c2ccc3c(c2)NC(=O)C(N2CCOCC2)S3)CC1` (configuration not stated), the inhibition is 3.1%.

`O=C(CN1CCN(c2cccc(C(F)(F)F)c2)CC1)Nc1cccc(C(F)(F)F)c1`: the inhibition is -3.2%.

Turning to `Fc1ccccc1/C=N/Nc1nn[nH]n1`, the inhibition is -1.6%.

Turning to `CC(C)(C)NC(=O)C1Cc2ccccc2CN1C(=O)Nc1cccc(Cl)c1` (configuration not stated), the inhibition was 3.6%.

Turning to `N#Cc1ccc(C(=O)Nc2ccc(S(=O)(=O)NC3=NCCCCC3)cc2)cc1`, the inhibition is 4.4%.

For `CCC(CC)NC(=O)c1cc2c(C)nn(Cc3ccccc3Cl)c2s1`, the inhibition was -0.5%.

Turning to `CCC(C)(C)NC(=O)C(c1ccco1)N(C(=O)Cn1nnc2ccccc21)c1ccc2c(c1)OCO2` (configuration not stated), the inhibition was -0.1%.

As for `N/C(=N\OS(=O)(=O)c1ccccc1)c1ccncc1`, the inhibition was -2.3%.

As for `O=c1[nH]n(-c2ncnc3c2cnn3-c2ccccc2)c(=O)c2ccccc12`, the inhibition is -0.6%.

As for `CCCc1nc2ccccc2c(=O)n1/N=C/c1ccccc1O`, the inhibition is -1.9%.

For `CN=C(NC)SC1CC(=O)N(c2ccccc2)C1=O` (configuration not stated), the inhibition is 3.9%.

Turning to `CCOC(=O)c1c(NC(=O)Cc2cccs2)sc(C(=O)N2CCCCC2)c1C`, the inhibition is -4.7%.

Turning to `Cc1ccc(-n2nc(C)c3cc(C(=O)O)sc32)cc1`, the inhibition is 5.6%.

Turning to `CN(C)c1ccc(-c2nnc(-c3ccc(S(=O)(=O)C(F)F)cc3)o2)cc1`, the inhibition was -2%.

For `COc1ccc(C(CNC(=O)c2ccc(N3CCCC3=O)cc2)N(C)C)cc1` (configuration not stated), the inhibition was -2%.

As for `S=c1[nH]nc(-c2ccccc2Cl)n1CC1CCCO1` (configuration not stated), the inhibition is -1.9%.

For the compound `O=C1C=C(N2CCN(C(=O)c3ccccc3)CC2)C2(CCCCC2)O1`, the inhibition was -4.4%.

In the case of `O=c1[nH]c(CO)nc2c1oc1ccccc12`, the inhibition is -3.5%.

As for `O=C(Cn1cnc2ccccc2c1=O)c1ccc2ccccc2c1`, the inhibition was 0%.

As to `O=C(c1ccc(F)cc1)c1ccc(N2CCCC2)cc1`, the inhibition is -4.5%.

In the case of `COc1cccc(OC)c1C(=O)Nc1cc(C)on1`, the inhibition was -2.4%.

Turning to `CCC(C)NC(=O)Cn1cccc1C(=O)c1ccccc1` (configuration not stated), the inhibition is -0.2%.

Turning to `CCNc1nc(NCC)nc(OCCOC(=O)COc2ccc(Cl)cc2Cl)n1`, the inhibition was -2.4%.

Turning to `Cc1occc1C(=O)Nc1ccc2ccccc2c1`, the inhibition is 0.2%.

Take `CCCS(=O)(=O)N1CCCC(C(=O)NCCN(Cc2ccccc2)C(C)C)C1` (configuration not stated): the inhibition was -0.7%.

In the case of `CC(=O)C(C)Oc1ncn(-c2ccccc2)n1` (configuration not stated), the inhibition is -3%.

Turning to `Cc1ccc(Cl)cc1NC(=O)CSC(N)=O`, the inhibition is -3%.

As to `Cc1ccc2c(c1Br)/C(=N/N1C(=O)c3ccccc3C1=O)C(=O)N2`, the inhibition was -3.6%.

As to `CC(NC(=O)NCCCC(=O)O)(C(F)(F)F)C(F)(F)F`, the inhibition was 2%.

Turning to `CCc1ccc2c(c1)c(N=NC1=NC(=O)CS1)c(O)n2CC`, the inhibition is -0.4%.

Regarding `COc1ccc(N=C2S/C(=C\c3ccc(C)s3)C(=O)N2CC(C)C)cc1`, the inhibition is -0.3%.
